# Screening data (PubChem)
# Tgondii IFNg = blocks Toxoplasma gondii growth in the presence of IFN-gamma. Toxoplasma gondii growth in IFN-gamma-treated host cells; hits give low values. activity change, negative = inhibition, % (no concentration beside the values). actives 3.8% (n = 69,000); in the data active = activity change below about -70%, passing the limit was not always enough;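 note: host cells are HeLa cells infected with Toxoplasma gondii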
# * hit, by the source's call; ! = a repeat was not active. The sample as a whole holds a higher share of hits than the screen did.
SMILES,Tgondii IFNg
Cc1cccc(-c2nc(CCNC(=O)c3cccc(Br)c3)cs2)c1,417
COc1ccc(OC)c(S(=O)(=O)N2CCC3(CC2)Nc2cc(C)ccc2-n2cccc23)c1,11
Cc1ccc(CN2C[C@H]3COC[C@@]3(CNC(=O)c3cccnc3)C2)s1,-10
Cc1ccc(C(=O)N2CCC3(CC2)Nc2ccc(Cl)cc2-n2cccc23)cc1F,72
COc1ccc(NC(=O)Nc2ccc(OC)c(OC3CCCC3)c2)cc1OC1CCCC1,139
CCOC(=O)C(C)NC(=O)c1cc(-c2cccnc2)n[nH]1 (centres undefined),12
CC(C)(C(=O)N1CCC(Nc2nc3c(c(=O)[nH]2)CCCC3)CC1)c1ccc(Cl)cc1,-101*
CCN1c2cc(C)ccc2-n2cccc2C12CCN(C(=O)Nc1cccc(Br)c1)CC2,-84*
CN(C)CCC1(c2ccc(Cl)cc2)Cc2ccccc2C(=O)O1 (centres undefined),14
COc1ccccc1OCc1cc(C(=O)N(C)C2CCSCC2)n[nH]1,97
COc1ccccc1CNC(=O)c1nc(-c2ccc(C)cc2)n2c1CCCCC2,-115*
O=C1NCC2(CCCN(C(=O)c3ccc(Oc4ccccc4)o3)CC2)O1 (centres undefined),2
Cc1cc(S(=O)(=O)Nc2ccc3c(c2)CCC(=O)N3CC(C)C)ccc1F,-97*
COc1ccccc1N1CC(NC(=O)CCc2c(C)nn(C)c2C)CC1=O (centres undefined),-4
O=C(Nc1cnn(-c2ncncc2N2CCCCC2)c1)C1CCCC1,-33
Cc1nc(-c2ccc(Cl)cc2)sc1CCNC(=O)c1ccc(F)c(F)c1,-77*
COc1ccc(-n2c(SCC#N)nnc2-c2cccnc2)cc1,-46
C=CCN1Cc2nnn(CC)c2C(COCC(=O)N(C)C)C1 (centres undefined),-1
Cc1c(S(=O)(=O)N2CCN(c3nsc4ccccc34)CC2)cnn1C(F)F,15
CN(C)C(=O)CC1CC2(CCN(C(=O)N3CCCC3)CC2)Oc2ccccc21 (centres undefined),-13
CCOC(=O)c1nc(NCc2ccc(C)cc2)c2ccccc2n1,7
CCOC(=O)c1cc(C2CC2)nc2c1c(=O)n(Cc1nc(-c3cccc(Cl)c3)oc1C)c(=O)n2C,-43
O=C(Nc1ccc(F)cc1Cl)c1c(O)c2cccnc2n(-c2ccc(F)cc2)c1=O,240
COC(=O)c1c(NCc2ccc(F)cc2)c2cccc(Cl)c2[nH]c1=O,-88*
Cc1cc(C)c(NC(=O)C(=O)NCCc2sc(-c3cccc(F)c3)nc2C)c(C)c1,27
SMILES,Tgondii IFNg
CCn1c(C2CCCN(C(=O)c3cccc4cc(C)oc34)C2)nn(C)c1=O (centres undefined),-2
O=C1CCc2cc(S(=O)(=O)Nc3ccc4c(c3)OCCO4)cc3c2N1CCC3,-20
COCC1CC2(CCN(C(=O)c3cnccn3)CC2)CN1c1ncccn1 (centres undefined),-8
CCc1ccc(CNC(=O)Cn2ncc3c(N4CCCCC4)ncnc32)cc1,168
O=C(NC1CCC12CCN(C(=O)c1ccco1)CC2)c1cnccn1 (centres undefined),3
COc1ccc(CN2CC3CC(c4cccs4)N4CCCC34C2)cc1 (centres undefined),-14
COc1ccc(C(=O)Nc2cccc(-c3nc4ccccc4[nH]3)c2)cc1,-53
Cc1cc(C)cc(NC(=S)Nc2ccc(Oc3ccc(OC(F)(F)F)cc3)cc2)c1,-106*
Cc1cnn(Cc2nc(-c3ccc(NC(=O)c4ccccc4Cl)cc3)oc2C)c1,-84*
CC1CCc2c(sc(NC(=O)CCn3c(=O)sc4ccccc43)c2C(N)=O)C1 (centres undefined),30
Cc1ccc(C)c(NC(=O)Cn2ncc3c(N4CCCCCC4)ncnc32)c1,63
CC(C)OCCCNC(=O)c1nc(-c2ccc(Cl)cc2)n2c1CCCCC2,-47
CC(C)n1nc2c(cc1=O)CN(C(=O)c1ccc3c(c1)OCO3)CC2,-80*
O=C(NCCN1CCCCCC1)c1nc(-c2ccc(Cl)cc2)n2c1CCCCC2,-56
CCOC(=O)c1nc(N(C)c2ccccc2C)c2ccccc2n1,-18
Cc1cccc2cc(CN(CCN3CCOCC3)C(=S)NCc3ccco3)c(=O)[nH]c12,3
N#Cc1ccc(-c2ccc3c(c2)[C@@H]2[C@@H](CCN2C(=O)C2CCCCC2)[C@H](CO)N3)cc1,-63
Cc1cc(C(=O)N2CCCC3(C2)Nc2ccccc2NC3=NC(C)(C)C)nn1C (centres undefined),-18
COc1ccc(CC(NC(C)=O)C(=O)N2CCNCC2)cc1 (centres undefined),51
C=C1C(=O)CC2CC3OC3(C)CCC3OC3(C)C[C@H](OC(C)=O)C1C2(C)C (some centres undefined),-70
COc1ccc(-n2cccn2)c(CN2CCCCC2c2ccccn2)c1 (centres undefined),-85*
O=C(NCC1CCN(c2cc(-c3ccncc3)[nH]n2)CC1)c1cc2ccccc2[nH]1,-79*
C[C@H](CO)N1C[C@H](C)[C@@H](CN(C)S(=O)(=O)c2ccccc2F)Oc2ncc(/C=C/c3ccccc3)cc2C1=O,-14
Cc1nn(C)c(C)c1CN(C)Cc1cc2n(n1)CCCNC2,2
Cc1ccc(S(=O)(=O)N2CCC3(CC3C(=O)NCc3ccncc3)C2)cc1 (centres undefined),-4
SMILES,Tgondii IFNg
Cc1ccc(C)n1CCN1CCN(C(=O)c2cccc(C(F)(F)F)c2)CC1,-50
Cc1cc(C)n(Cc2nc(-c3ccc(NC(=O)c4ccc5c(c4)OCO5)cc3)oc2C)n1,-98*
O=C1N(Cc2ccccc2)C(=O)C2(CCN(Cc3ccsc3)CC2)N1CCc1ccccc1,-64
COc1cccc(N2CCN(c3cc(CCN)nc(C)n3)CC2(C)C)c1,-12
O=C(Nc1nncs1)c1cc(-c2cccnc2)c(N2CCOCC2)s1,4
CC(=O)Nc1cccc(C(=O)N(Cc2ccsc2)CC2CCCO2)c1 (centres undefined),150
COc1ccc(Cc2ncc3c(n2)CN(c2ncncc2C(C)C)C3)cc1,-3
Cc1ccc(NC(=O)Cn2ncc3c(N4CCN(c5ccccc5)CC4)ncnc32)cc1,-3
N#Cc1c(-c2ccccc2)cc(-c2ccc(Cl)cc2)nc1N,10
Cc1cccc(Nc2nc(C(=O)NC3CCCCCCC3)nc3ccccc23)c1,-83*
COc1ccc(-c2nc3n(c(=O)c2C#N)CCCS3)cc1,44
CN(Cc1ccc(-n2cccn2)cc1)Cc1ccc(CO)o1,8
O=C1CCc2cc(S(=O)(=O)NCc3ccc4c(c3)CCN4C(=O)c3ccccc3)ccc2N1,-1
CC(=O)N1CCC(C(=O)NCc2ccccc2)(N(C(=O)c2ccc(Br)cc2)c2ccc(C)cc2)CC1,63
Cc1ccc2nc(C)cc(C(=O)N(Cc3nccn3C)C3CC3)c2c1,-37
CC(C)C(=O)c1cc(-c2csc(-c3cnccn3)n2)n2ccccc12,-14
C[C@H](CCC(=O)O)[C@H]1CC[C@H]2[C@@H]3[C@@H](O)C[C@@H]4C[C@H](O)CC[C@]4(C)[C@H]3CC[C@]12C,11
N#Cc1ccc(N2C[C@@H]3CN(c4cccnc4)C(=O)[C@@H]3C2)nc1,38
CS(=O)(=O)N1CCN(C2CCOCC2)CC(C(=O)O)C1 (centres undefined),-100*
CCOc1ccc(NC(=O)Cn2c(=O)cc(C(=O)N3CCOCC3)c3ccccc32)cc1,-46
CC(=O)O[C@H]1C(=O)[C@@]2(C)[C@H]([C@H](OC(=O)c3ccccc3)[C@]3(O)C[C@H](OC(=O)[C@H](O)[C@@H](NC(=O)c4ccccc4)c4ccccc4)C(C)=C1C3(C)C)[C@]1(OC(C)=O)CO[C@@H]1C[C@@H]2O,-82*!
CCC(=O)N1CCC2(CC1)Nc1cc(F)ccc1-n1cccc12,42
CCOc1ccc(N(Cc2nc(-c3ccc(OC)cc3)oc2C)S(=O)(=O)c2cccs2)cc1,-47
Nc1cc(-c2cn[nH]c2C2CCCN(S(=O)(=O)c3ccccc3)C2)ccn1 (centres undefined),-39
Cc1cc([C@@H]2C[C@H](NC(=O)c3ccccc3)C[C@H](CC(C)C)O2)n[nH]1,-1
Cc1nccc(NCc2cncc3c2CCN(C(=O)NC(C)C)C3)n1,-22
Cc1cc(C)n(-c2nnc(-c3ccccc3)c(-c3ccccc3)c2-c2ccccc2)n1,-22
CCOC(=O)c1cc(C)nc2c1c(=O)n(Cc1nc(-c3ccc(C)cc3)oc1C)c(=O)n2C,8
CCOC(=O)COc1nc2ccc(Cl)cc2c(-c2ccccc2)c1C(C)=O,-23
O=C1N(CCc2ccccc2)CCCC1(O)CNCc1cccc(F)c1F (centres undefined),-48
